Data from PubChem BioAssay (NCATS).
Records with an inconclusive call do not appear. Entries that show only a call come without a potency. The source made the active and inactive calls. Calls come from the whole dose curve.

Assay: Cytotoxicity counterscreen for inhibitors of SARS-CoV-2 cell entry (AID 1645845); note: nearly all actives have a fitted effect of over 50% in size
Conditions: cell viability (SARS-CoV-2 entry assay cells); series mostly up to 57.1 µM
From the text: Assay Provider: Wei Zheng, Ph.D.
National Center for Advancing Translational Sciences, National Institute of Health, Rockville, MD.
SARS-CoV-2 spike protein, within the viral envelope, mediates viral attachment and infection of host cells. The SARS-CoV-2 spike protein specifically binds to the host receptor ACE2 (Angiotensin-converting enzyme 2). This interaction promotes endocytosis of the viral particle, additional events lead to viral-host cell membrane fusion and release of the viral contents, allowing viral replication.
While SARS-CoV-2 requires BSL-3 facilities for live virus work, pseudo-typed partices (PP) that incorporate SARS-CoV-2 spike proteins without replication elements could facilitate studies on viral entry mechanisms in a BSL-2 setting. This PP cell entry assay could also enable screening of small molecule compound libraries in BSL-2 setting to identify inhibitors of SARS-CoV-2 cell entry. To eliminate false positive compounds, ATP content cytotoxicity assay was screened in the same cell line.
SEQUENCE No. (e.g., 1, 2, 3, etc.); […] (e.g., Cells, Incubation, Reagent, etc.); VALUE and DESCRIPTION.
1. Cells. Seed 1500 HEK293-ACE2 cells (Expi293F with stable expression of human ACE2) in 2 uL/well media (DMEM, 10% FBS, 1x L-glutamine, 1x Pen/Strep, 1 ug/ml puromycin) in white 1536-well assay plates (Greiner #782073).
2. Incubation. Incubate at 37 C with 5% CO2 overnight (~16 h).
3. Compounds. Dispense 23 nL/well compounds in DMSO via pin transfer.
4. Incubation. Incubate for 1 h at 37C 5% CO2.
5. Reagent. Dispense 2 uL/well of media (DMEM, 10% FBS, 1x L-glutamine, 1x Pen/Strep, 1 ug/ml puromycin).
6. Incubation. Incubate at for 48h at 37C 5% CO2
7. Reagent. Dispense 4 uL/well of ATPLite 1step luminescence assay reagent (PerkinElmer #6016739).
8. Incubation. Incubate for 15 min at room temperature.
9. Detection. Read luminescence signal (Viewlux plate reader, PerkinElmer). Data was normalized with wells containing cells as 100%, and wells without cells (media only control) as 0%.
For `O=C(NCC(O)CO)c1c(I)c(C(=O)NCC(O)CO)c(I)c(N(CCO)C(=O)CO)c1I` (stereo not given), the Potency was “inactive”.
In the case of `NS(=O)(=O)c1cc(C2(O)NC(=O)c3ccccc32)ccc1Cl` (stereo not given), the Potency is reported as “inactive”.
With `O=C1CC[C@H](C(=O)N2CCCCC2)N1` the Potency was “inactive”.
In the case of `NC(CO)(CO)CO`, the Potency is reported as “inactive”.
In the case of `COP(=S)(OC)Oc1ccc(S(=O)(=O)N(C)C)cc1`, the Potency is reported as “inactive”.
For `COC1CC(=C(c2cccs2)c2cccs2)C[N+](C)(C)C1` (stereo not given), the Potency was “inactive”.
In the case of `CC(=O)OCC(=O)[C@@]1(O)[C@H](OC(C)=O)C[C@H]2[C@@H]3CCC4=CC(=O)C=C[C@]4(C)[C@@]3(F)[C@@H](O)C[C@@]21C`, the Potency is reported as “inactive”.
In the case of `Clc1cccc(Cl)c1NC1=NCCN1`, the Potency is reported as “inactive”.
For `Cc1c[nH]c2ccccc12`, the Potency was “inactive”.
In the case of `CCCN1CCCC[C@H]1C(=O)Nc1c(C)cccc1C`, the Potency is reported as “inactive”.
In the case of `COc1ccnc(CS(=O)c2nc3ccc(OC(F)F)cc3[nH]2)c1OC` (stereo not given), the Potency is reported as “inactive”.
In the case of `Cc1ccc(C(=O)C(C)CN2CCCCC2)cc1` (stereo not given), the Potency is reported as “inactive”.
In the case of `CC1COc2c(N3CCN(C)CC3)c(F)cc3c(=O)c(C(=O)O)cn1c23` (stereo not given), the Potency is reported as “inactive”.
With `CCCCCCCCCCOc1cc2c(=O)c(C(=O)OCC)c[nH]c2cc1OCC` the outcome was “inactive [at 5.25 µM]”.
In the case of `Cc1nnc(SCC2=C(C(=O)O)N3C(=O)[C@@H](NC(=O)Cn4cnnn4)[C@H]3SC2)s1`, the Potency is reported as “inactive”.
For `Cc1ccc(C(C)C)cc2c(C)ccc1-2`, the Potency was “inactive”.
In the case of `c1ccc2c(CC3=NCCN3)cccc2c1`, the Potency is reported as “inactive”.
In the case of `Oc1ccccc1`, the Potency is reported as “inactive”.
In the case of `CC(=O)O[C@@H]1C(=O)O[C@@H]2[C@H]1OC(=O)[C@@H]2OC(C)=O`, the Potency is reported as “inactive”.
In the case of `CO/N=C(/C(=O)N[C@@H]1C(=O)N2C(C(=O)OCOC(=O)C(C)(C)C)=C(C)CS[C@H]12)c1csc(N)n1`, the Potency is reported as “inactive”.
For `CCOC(=O)c1ccc(N)cc1`, the Potency was “inactive”.
For `OC[C@H]1O[C@@H](n2cnc3c2NC=NC[C@H]3O)C[C@@H]1O`, the Potency was “inactive”.
With `O=C(O)/C=C(\CC(=O)O)C(=O)O` the Potency was “inactive”.
For `CCC(C(=O)NC(=O)NC(C)=O)c1ccccc1` (stereo not given), the Potency was “inactive”.
For `O=C(O)CCCC[C@@H]1SC[C@@H]2NC(=O)N[C@@H]21`, the Potency was “inactive”.
In the case of `C/C=C1\[C@H]2C=C(C)C[C@]1(N)c1ccc(=O)[nH]c1C2`, the Potency is reported as “inactive”.
With `CCC1(c2ccc(N)cc2)CCC(=O)NC1=O` (stereo not given) the Potency was “inactive”.
With `Cn1nnc2c(C(N)=O)ncn2c1=O` the Potency was “inactive”.
With `NC(=O)N1c2ccccc2C=Cc2ccccc21` the Potency was “inactive”.
In the case of `CCCCCCCCCCCCCCCCCC(=O)O`, the Potency is reported as “inactive”.
With `Nc1c(I)cc(I)c(C(=O)N(CCC(=O)O)c2ccccc2)c1I` the Potency was “inactive”.
In the case of `CN1C(C(=O)Nc2ccccn2)=C(O)c2sccc2S1(=O)=O`, the Potency is reported as “inactive”.
For `O=C(O)CN(CCN(CC(=O)O)CC(=O)O)CCN(CC(=O)O)CC(=O)O`, the Potency was “inactive”.
For `CC(C(=O)O)c1cccc(Oc2ccccc2)c1` (stereo not given), the Potency was “inactive”.
In the case of `NCCS(=O)(=O)O`, the Potency is reported as “inactive”.
In the case of `CC(C)CN(C[C@@H](O)[C@H](Cc1ccccc1)NC(=O)O[C@H]1CO[C@H]2OCC[C@H]21)S(=O)(=O)c1ccc(N)cc1`, the Potency is reported as “inactive”.
In the case of `CCN(CC)CCNC(=O)c1cc(S(C)(=O)=O)ccc1OC`, the Potency is reported as “inactive”.
With `NCc1ccc(S(N)(=O)=O)cc1` the Potency was “inactive”.
With `CCC(Cc1c(I)cc(I)c(N)c1I)C(=O)O` (stereo not given) the Potency was “inactive”.
For `CCCCCCCCCCCCCCCCOP(=O)([O-])OCC[N+](C)(C)C`, the Potency was “inactive”.
